The panel holds about 83,000 compounds, 20% with a hit somewhere; the sample as a whole holds those more often.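 The endpoint reported here, percent growth, reads 100 for growth as untreated, 0 for no net growth and -100 for all cells dead.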 Activity calls are given as the source filed them. How the source made its calls: active means growth percent below 10; inactive means the rest.
Key:
Experiment in all cases: NCI-60 one-dose screen, 48 h (100 = growth as untreated, 0 = no growth, -100 = all killed)
Settings in all cases: 10 µM unless noted
SK-MEL-2 melanoma = test system: SK-MEL-2 melanoma
EKVX NSCLC = test system: EKVX NSCLC
SN12C renal = test system: SN12C renal
UO-31 renal = test system: UO-31 renal
TK-10 renal = test system: TK-10 renal
ACHN renal = test system: ACHN renal
A498 renal = test system: A498 renal
CCRF-CEM leukemia = test system: CCRF-CEM leukemia
MOLT-4 leukemia = test system: MOLT-4 leukemia
SR leukemia = test system: SR leukemia

Measured: growth

CCCn1cc(/C=N\N=C2\C(=O)Nc3ccc(C)cc32)c2ccccc21
active: CCRF-CEM leukemia -0.646% | MOLT-4 leukemia -9.9%
inactive: SK-MEL-2 melanoma 35.1% | EKVX NSCLC 50.5% | SN12C renal 49.9% | UO-31 renal 60% | TK-10 renal 107% | ACHN renal 55.7% | A498 renal 57.2% | SR leukemia 11.6%

O=c1[nH]c2ccccc2cc1-c1nc2ccncc2[nH]1
inactive: SK-MEL-2 melanoma 73.9% | EKVX NSCLC 81.9% | SN12C renal 94.3% | UO-31 renal 78.4% | TK-10 renal 73.8% | ACHN renal 72.2% | A498 renal 88.7% | CCRF-CEM leukemia 59.5% | MOLT-4 leukemia 45.8% | SR leukemia 46.8%

[2H]c1nc(Nc2ncc3cc(C(=O)N(C)C)n(C4CCCC4)c3n2)c([2H])c([2H])c1N1C([2H])([2H])C([2H])([2H])NC([2H])([2H])C1([2H])[2H]
active: MOLT-4 leukemia 5.14%
inactive: SK-MEL-2 melanoma 83.9% | EKVX NSCLC 64.4% | SN12C renal 67.9% | UO-31 renal 52.5% | TK-10 renal 37% | ACHN renal 47.1% | A498 renal 76.8% | CCRF-CEM leukemia 38.5% | SR leukemia 26.6%

O=C(C[n+]1cccc2cc(Cl)ccc21)c1ccc2c(c1)CCCC2
active: MOLT-4 leukemia 1.84%
inactive: SK-MEL-2 melanoma 28.3% | EKVX NSCLC 44.7% | SN12C renal 10.1% | UO-31 renal 91.4% | TK-10 renal 62% | ACHN renal 86.2% | A498 renal 74% | CCRF-CEM leukemia 16% | SR leukemia 19%

O=C1CC23OC4ON=C(Br)C4C2C(O)c2ccccc2N13 (stereo unspecified)
inactive: SK-MEL-2 melanoma 89.8% | EKVX NSCLC 92.1% | SN12C renal 101% | UO-31 renal 63.4% | TK-10 renal 132% | ACHN renal 94.3% | A498 renal 118% | CCRF-CEM leukemia 111% | SR leukemia 107%

Nc1ccccc1NC(=O)c1ccc(CSc2nc(N3CCOCC3)c3cccn3n2)cc1
inactive: EKVX NSCLC 25.8% | SN12C renal 16.6% | ACHN renal 16.3% | SR leukemia 13.4%
active: SK-MEL-2 melanoma -28.9% | UO-31 renal -24.8% | TK-10 renal -10.7% | A498 renal -12.1% | CCRF-CEM leukemia 5.4%

N#CC(C#N)=C1NC(c2ccccc2)=C(c2ccccc2)C(c2ccccc2Cl)=C1C#N
inactive: SK-MEL-2 melanoma 94.8% | EKVX NSCLC 97.6% | SN12C renal 111% | UO-31 renal 96.8% | TK-10 renal 80.7% | ACHN renal 110% | A498 renal 113% | CCRF-CEM leukemia 96.2% | SR leukemia 109%

O=C(O)COc1ccc2c(=O)c3sc4c(=O)c5ccccc5c(=O)c4c3c(=O)c2c1
inactive: SK-MEL-2 melanoma 25.5% | EKVX NSCLC 78.9% | UO-31 renal 43.5% | TK-10 renal 74.8% | ACHN renal 62.7% | CCRF-CEM leukemia 56.8% | SR leukemia 26.6%
active: SN12C renal -11.6% | A498 renal -86.9%

Nc1c(C(=O)Nc2cccc3ccccc23)sc2nc3c(cc12)COCC3
inactive: SK-MEL-2 melanoma 49.1% | EKVX NSCLC 85.1% | SN12C renal 59.9% | UO-31 renal 77% | TK-10 renal 96.4% | ACHN renal 62.5% | A498 renal 54.2% | CCRF-CEM leukemia 23.6% | SR leukemia 22.4%

O=C1[C@@H](OS(=O)(=O)CC(F)(F)F)[C@H](c2ccc(F)cn2)N1c1cc2c3ccccc3ccc2c2ccccc12
inactive: SK-MEL-2 melanoma 89.9% | EKVX NSCLC 87.6% | SN12C renal 80.7% | UO-31 renal 62.1% | TK-10 renal 88.4% | ACHN renal 76.3% | A498 renal 83.6%
active: CCRF-CEM leukemia 9.13% | SR leukemia 4.47%

COC(=O)/C=C1\SC(=Nc2cccc(OC)c2)N(CCc2c[nH]c3ccccc23)C1=O
inactive: SK-MEL-2 melanoma 60.8% | EKVX NSCLC 76.1% | SN12C renal 64.4% | UO-31 renal 76.3% | TK-10 renal 89.3% | ACHN renal 78.4% | A498 renal 90.1% | CCRF-CEM leukemia 24.7% | SR leukemia 12%

CCCCCCCCCCCCCC1=NCC[N+]1(CCO)Cc1ccccc1 (stereo unspecified)
active: SK-MEL-2 melanoma -61.7% | EKVX NSCLC -79.5% | SN12C renal -84.3% | UO-31 renal -86.1% | TK-10 renal -85.4% | ACHN renal -98% | CCRF-CEM leukemia -49.5% | SR leukemia -50.7%
inactive: A498 renal 54.2%

Nc1ccc2c(c1)C(=O)C(=O)c1c-2nc2ccccn12
inactive: EKVX NSCLC 31.5% | TK-10 renal 115% | CCRF-CEM leukemia 13.6%
active: SK-MEL-2 melanoma -32.1% | SN12C renal -81% | UO-31 renal -40.8% | ACHN renal -58.8% | A498 renal -19.3% | SR leukemia 2.06%

COc1ccc(/C=C/C(=O)/C=C(/C=C/c2ccc(OC)c(OC)c2)OB(F)F)cc1OC
active: SN12C renal -5.34% | ACHN renal -15.8% | CCRF-CEM leukemia -12% | SR leukemia 0.197%
inactive: SK-MEL-2 melanoma 76.8% | EKVX NSCLC 38% | UO-31 renal 40% | TK-10 renal 36.9% | A498 renal 95.7%

COc1cc(C)ccc1Oc1nc(Nc2ccc(N3CCOCC3)cc2)ncc1N=Cc1cc(C(F)(F)F)cc(C(F)(F)F)c1
inactive: SK-MEL-2 melanoma 70.2% | EKVX NSCLC 81.7% | SN12C renal 80.3% | UO-31 renal 47.6% | TK-10 renal 81.6% | ACHN renal 56.3% | A498 renal 58.8% | CCRF-CEM leukemia 82% | SR leukemia 49.7%

CCOCCc1c(O)nc(SC)[nH]c1=O
inactive: EKVX NSCLC 121% | SN12C renal 92.6% | UO-31 renal 83.9% | TK-10 renal 122% | ACHN renal 108% | A498 renal 85.7% | CCRF-CEM leukemia 113% | SR leukemia 112%
active: SK-MEL-2 melanoma -28.8%

S=c1ssnc1-c1cc2ccccc2o1
active: CCRF-CEM leukemia 7.9%
inactive: SK-MEL-2 melanoma 91.2% | EKVX NSCLC 76.6% | SN12C renal 98.8% | UO-31 renal 52.5% | TK-10 renal 98.4% | ACHN renal 80.3% | A498 renal 103% | SR leukemia 41.6%

Cc1c(Cl)cccc1NC(=O)c1sc2nc3c(cc2c1N)CCCCCC3
inactive: SK-MEL-2 melanoma 11.8% | EKVX NSCLC 39.8% | SN12C renal 42.4% | UO-31 renal 55.4% | TK-10 renal 44.9% | ACHN renal 41.8% | CCRF-CEM leukemia 10.9% | SR leukemia 16%
active: A498 renal -9.95%

CN(CCC#N)C(=O)Nc1ccccc1
inactive: SK-MEL-2 melanoma 98.7% | EKVX NSCLC 105% | SN12C renal 111% | UO-31 renal 87.3% | TK-10 renal 84.1% | ACHN renal 110% | A498 renal 90.4% | CCRF-CEM leukemia 111% | SR leukemia 96.5%

COC(=O)c1nc(-c2ccccc2)oc1S(=O)(=O)n1nc(C)cc1N
inactive: SK-MEL-2 melanoma 80.3% | EKVX NSCLC 87.8% | SN12C renal 58.5% | UO-31 renal 51.4% | TK-10 renal 73.5% | A498 renal 99.9%
active: ACHN renal -86.2% | CCRF-CEM leukemia 9.2% | SR leukemia 3.74%

O=C1Nc2ccccc2C12C=C(c1ccccc1)Nc1c2c(-c2ccccc2)nn1-c1ccccc1 (stereo unspecified)
inactive: SK-MEL-2 melanoma 80.1% | EKVX NSCLC 53.2% | SN12C renal 76.5% | UO-31 renal 62.9% | TK-10 renal 87.8% | ACHN renal 60.4% | A498 renal 75.6% | CCRF-CEM leukemia 25.9% | SR leukemia 38%

NS(=O)(=O)c1ccc(-n2ncc(NC(=O)Nc3ccc(S(=O)(=O)Nc4nccs4)cc3)c2-c2ccccc2)cc1
inactive: SK-MEL-2 melanoma 93.2% | EKVX NSCLC 100% | SN12C renal 98.8% | UO-31 renal 97.5% | TK-10 renal 95.9% | ACHN renal 96.5% | A498 renal 112% | CCRF-CEM leukemia 97.7% | SR leukemia 103%

C=CCn1c(SCC(=O)Nc2ccc(C(=O)/C=C/c3ccc(Cl)cc3)cc2)nnc1-c1cc(OC)c(OC)c(OC)c1
inactive: SK-MEL-2 melanoma 103% | EKVX NSCLC 92.3% | SN12C renal 79.7% | UO-31 renal 66.5% | TK-10 renal 102% | ACHN renal 106% | A498 renal 82.5% | CCRF-CEM leukemia 84.6% | SR leukemia 72.9%

CCOC(=O)/C=C1\SC(=Nc2ccc(C#N)cc2)N(CCN2C(=O)/C(=C/C(=O)OCC)SC2=Nc2ccc(C#N)cc2)C1=O
active: CCRF-CEM leukemia 1.57% | SR leukemia 1.69%
inactive: SK-MEL-2 melanoma 80.8% | EKVX NSCLC 35.2% | SN12C renal 24.2% | UO-31 renal 56.6% | TK-10 renal 87.4% | ACHN renal 78.6% | A498 renal 63.7%

CC(C)(C)c1nc2c(s1)c1nc(N)ncc1c1ccc(NS(=O)(=O)c3c(F)cccc3F)c(F)c12
inactive: SK-MEL-2 melanoma 50% | EKVX NSCLC 60.5% | SN12C renal 58.9% | UO-31 renal 28.9% | TK-10 renal 64.4% | ACHN renal 22.6% | CCRF-CEM leukemia 73.3% | SR leukemia 42.3%
active: A498 renal -2.96%

CCn1cc(C(=O)O)c(=O)c2cc(F)c(N3CCN(CC(=O)Nc4ccc(/C(C)=N/OC)cc4)CC3)cc21
inactive: SK-MEL-2 melanoma 109% | EKVX NSCLC 95.5% | SN12C renal 101% | UO-31 renal 79.9% | TK-10 renal 101% | ACHN renal 103% | A498 renal 92.9% | CCRF-CEM leukemia 105% | SR leukemia 82.6%

C=C(C)[C@@H]1CC[C@]2(C(=O)O)CC[C@]3(C)[C@H](CC[C@@H]4[C@@]5(C)C[C@@H](CC#Cc6ccccc6C)C(=O)C(C)(C)[C@@H]5CC[C@]43C)[C@@H]12
inactive: SK-MEL-2 melanoma 41.1% | EKVX NSCLC 28.1% | SN12C renal 37.8% | UO-31 renal 29.4% | TK-10 renal 27.3% | ACHN renal 29.4% | A498 renal 10.7% | CCRF-CEM leukemia 31.1% | SR leukemia 23%

c1cc(CNC23CC4CC(CC(C4)C2)C3)cc(C[N+](Cc2cccc(CNC34CC5CC(CC(C5)C3)C4)c2)(Cc2cccc(CNC34CC5CC(CC(C5)C3)C4)c2)Cc2cccc(CNC34CC5CC(CC(C5)C3)C4)c2)c1 (stereo unspecified)
inactive: SK-MEL-2 melanoma 31.8% [42 µM] | EKVX NSCLC 30.7% [42 µM] | TK-10 renal 27.1% [42 µM] | A498 renal 50.1% [42 µM]
active: SN12C renal 7.96% [42 µM] | UO-31 renal -8.13% [42 µM] | ACHN renal -9.81% [42 µM] | CCRF-CEM leukemia 3.92% [42 µM] | SR leukemia 9.46% [42 µM]
